Among the data in the OligoGym collection are sensor-assay potency score (higher = more potent) values, retold here.
Further: reference of the scale not given here.

The first assay concerns the target UNC5D. Description: pooled miR-30 sensor sort-seq; sequence = guide strand. Conditions: shRNA.
With TTTGTGATGACACAGTACCCAC, the sensor-assay potency score (higher = more potent) was -1.26. On the same count and under the same terms, the result for TAAATTAACTTTATGATGCTAC reads -0.135; that for TTGACAATAATCTTGTCTCATC, -0.801.

With TACATTTGTTTATCAATCCTGA, the sensor-assay potency score (higher = more potent) was -0.0896. On the same count and under the same terms, for TTAGAAAAAACAACTTTCCGTA the value was 0.101; for TAGATAACTAGATCAACACGTG, -0.0609.

Consider TACATTTCTATAGAAATCCTAT, for which the sensor-assay potency score (higher = more potent) is -0.569. Same read-out and setting: for TTAGTCTACCAGGACATCTTGT the value was -0.288; for TAACCAACCTCTAAGTAGCTGA, 0.224; for TTAAAATGTATCAAACATCTAA, 0.16.

The next assay has as its target UPK1A. The description is as above. The conditions noted are these: shRNA.
TAGCTGTCGATGGCGTGGCCGA returned a sensor-assay potency score (higher = more potent) of -1.49. Same read-out and setting: for TTGGTGAACAGGTAGTCCATGT the value was -0.409; for TAGCAGGCCCACCACAACTGGA, -1.8; for TACTGGTCGGCTGTCACCCATA, -1.44.

For the sequence TAGAAGGTCAGCATCTGCTTGG, the sensor-assay potency score (higher = more potent) was -0.08. Same read-out and setting: for TCTTGCTCAATCATGACGCGGT the value was 0.151; for TTGGACACCATGTAGTCACGGT, 0.419; for TAGGACGTGATGCAGGAGGCGC, -1.09. Take TACGTGAGGACCATGGACCGGC: the sensor-assay potency score (higher = more potent) is 0.148. The same measure, in the same setting: for TATGGTCTCAGCAAACAGGGAC the value was -0.387. Same read-out and setting: the result for ATGGCTATCAGCATGACCGGGA reads -0.114.

In a further assay the target is UQCRQ. The description is as above. Conditions: shRNA.
Sequence TCCTTTAGTGAAGACGTGCGGA came in with a sensor-assay potency score (higher = more potent) of -0.407. Consider TCGAACGGTGACAAGCTGTAGC, for which the sensor-assay potency score (higher = more potent) is -0.337. In the case of TGGATCTCTCGAACTCTTCAGT, the sensor-assay potency score (higher = more potent) was -0.739.

With TATTGTGTCTTTGAGACACTAC, the sensor-assay potency score (higher = more potent) was -0.42. For TTCTTCCTCTTGGATCTCTCGA, the sensor-assay potency score (higher = more potent) is -0.853. For the sequence ATAAAACACTACAAACTGCGGC, the sensor-assay potency score (higher = more potent) came to 0.284. On the same count and under the same terms, for TAAAACACTACAAACTGCGGCA the value was 0.151. TGCTCGAACGGTGACAAGCTGT displayed a sensor-assay potency score (higher = more potent) of -0.735. Still for that read-out and setting: for TGTAGCTGATCACATGCCGCAT the value was -0.74; for AACGGTGACAAGCTGTAGCTGA, 0.0218. The same measure, in the same setting: the result for TCGAACTCTTCAGTCCCCCATG reads -1.13.

A further assay addresses USO1. The assay is described as above. The conditions noted are these: shRNA.
As for TTTTAATGTAGAAACCTGCTGC, the sensor-assay potency score (higher = more potent) was 0.733. Sequence TAGGATAGTACAAAGCTGCTGC registered a sensor-assay potency score (higher = more potent) of 0.88.

Sequence TATGATATAATCTCTATTGTTC showed a sensor-assay potency score (higher = more potent) of -0.231. On the same count and under the same terms, for TTTCTGATCTTGATCGGCCAAG the value was -1.48; for TAAAATAATTTGTTGCACCTGA, 0.172.

TAGCATTAGATGTAGATTGGTC returned a sensor-assay potency score (higher = more potent) of 0.084. On the same count and under the same terms, for TACCAATACACGAACAAGCTGT the value was 0.107. With TTATCATTGAAATAAATCGAAA, the sensor-assay potency score (higher = more potent) is -1.61.
